Structures are written as SMILES.

For one assay, the target named is Non-receptor tyrosine-protein kinase TYK2 (Homo sapiens) (UniProt P29597). The note with it: at 1 µM.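 Also: values are mean percent inhibition of TYK2 kinase.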
Chain of Non-receptor tyrosine-protein kinase TYK2 (Homo sapiens) (P29597 whole entry): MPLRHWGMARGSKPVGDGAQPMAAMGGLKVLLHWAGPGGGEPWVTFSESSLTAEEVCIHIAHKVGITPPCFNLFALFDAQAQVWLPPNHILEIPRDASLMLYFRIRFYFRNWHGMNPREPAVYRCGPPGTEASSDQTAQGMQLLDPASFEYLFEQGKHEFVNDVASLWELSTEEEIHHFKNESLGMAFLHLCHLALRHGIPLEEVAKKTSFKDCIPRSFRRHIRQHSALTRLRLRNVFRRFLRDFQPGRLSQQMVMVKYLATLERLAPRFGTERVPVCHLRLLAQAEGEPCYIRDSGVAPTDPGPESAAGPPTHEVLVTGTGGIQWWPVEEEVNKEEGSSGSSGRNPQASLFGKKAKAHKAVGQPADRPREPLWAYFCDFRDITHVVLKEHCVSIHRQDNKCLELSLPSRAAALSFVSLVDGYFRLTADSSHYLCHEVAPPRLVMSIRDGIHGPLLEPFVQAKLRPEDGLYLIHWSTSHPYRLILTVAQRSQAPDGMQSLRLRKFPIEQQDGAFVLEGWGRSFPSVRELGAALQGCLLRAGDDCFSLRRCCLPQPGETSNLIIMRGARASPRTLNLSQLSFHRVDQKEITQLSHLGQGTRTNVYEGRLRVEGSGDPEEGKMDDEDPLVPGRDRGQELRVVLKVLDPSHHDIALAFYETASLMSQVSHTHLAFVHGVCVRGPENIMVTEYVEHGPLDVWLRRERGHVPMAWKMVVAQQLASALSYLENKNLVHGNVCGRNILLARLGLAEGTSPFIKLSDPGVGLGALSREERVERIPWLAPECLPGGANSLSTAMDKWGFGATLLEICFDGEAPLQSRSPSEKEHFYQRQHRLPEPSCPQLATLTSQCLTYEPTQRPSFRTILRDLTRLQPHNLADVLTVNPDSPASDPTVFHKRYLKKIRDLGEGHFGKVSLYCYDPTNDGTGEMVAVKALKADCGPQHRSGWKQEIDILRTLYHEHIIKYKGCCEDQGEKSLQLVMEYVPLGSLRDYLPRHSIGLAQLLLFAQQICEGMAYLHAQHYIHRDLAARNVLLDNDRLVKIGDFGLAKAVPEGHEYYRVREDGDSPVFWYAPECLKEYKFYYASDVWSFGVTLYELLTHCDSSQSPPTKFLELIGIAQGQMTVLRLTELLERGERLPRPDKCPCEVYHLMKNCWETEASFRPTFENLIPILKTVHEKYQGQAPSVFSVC
Turning to `COc1cc2ncn(-c3cc(O[C@@H](C)c4ccccc4Cl)c(C(N)=O)s3)c2cc1OC`, the inhibition was -4.63%.
With `CCCN1CCC(Oc2cc(Nc3nc(Nc4cccc(F)c4C(N)=O)c4cc[nH]c4n3)c(OC)cc2Cl)CC1`, the inhibition is 0.45%.
On the same count and under the same terms, the result for `[O-][S+]1CCN(Cc2ccc(-c3ccc4ncnc(Nc5ccc(OCc6ccccc6)c(F)c5)c4c3)o2)CC1` reads -3.99%; that for `Cc1ccc(C(=O)NC2CCCCC2)cc1-c1ccc(C(=O)NCC2CC2)cc1`, -2.34%; that for `CNC(=O)c1cncc(/C=C/c2c(Cl)cccc2Cl)c1`, -3.44%.
Same read-out and setting: under `CN(C)c1cc2c(Nc3ccc4nc(Cc5ccccc5)[nH]c4c3)ncnc2cn1` stands -7.84%; under `CCn1c(-c2nonc2N)nc2ccncc21`, -0.83%; under `Fc1cccc(COc2ccc(Nc3ncnc4sc(-c5cccs5)cc34)cc2Cl)c1`, 1.15%.
As to `Cc1ccc(NC(=O)c2ccnc(N3CCCC3)c2)cc1-c1ccc(C(=O)NCC2CC2)cc1`, the inhibition is -2.58%.

In another assay the target is T1, Tyrosine-protein kinase receptor TYRO3 (Homo sapiens) (UniProt Q06418).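 Also: reported percentages are averaged inhibition values of TYRO3 kinase activity.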
T1 sequence (whole entry): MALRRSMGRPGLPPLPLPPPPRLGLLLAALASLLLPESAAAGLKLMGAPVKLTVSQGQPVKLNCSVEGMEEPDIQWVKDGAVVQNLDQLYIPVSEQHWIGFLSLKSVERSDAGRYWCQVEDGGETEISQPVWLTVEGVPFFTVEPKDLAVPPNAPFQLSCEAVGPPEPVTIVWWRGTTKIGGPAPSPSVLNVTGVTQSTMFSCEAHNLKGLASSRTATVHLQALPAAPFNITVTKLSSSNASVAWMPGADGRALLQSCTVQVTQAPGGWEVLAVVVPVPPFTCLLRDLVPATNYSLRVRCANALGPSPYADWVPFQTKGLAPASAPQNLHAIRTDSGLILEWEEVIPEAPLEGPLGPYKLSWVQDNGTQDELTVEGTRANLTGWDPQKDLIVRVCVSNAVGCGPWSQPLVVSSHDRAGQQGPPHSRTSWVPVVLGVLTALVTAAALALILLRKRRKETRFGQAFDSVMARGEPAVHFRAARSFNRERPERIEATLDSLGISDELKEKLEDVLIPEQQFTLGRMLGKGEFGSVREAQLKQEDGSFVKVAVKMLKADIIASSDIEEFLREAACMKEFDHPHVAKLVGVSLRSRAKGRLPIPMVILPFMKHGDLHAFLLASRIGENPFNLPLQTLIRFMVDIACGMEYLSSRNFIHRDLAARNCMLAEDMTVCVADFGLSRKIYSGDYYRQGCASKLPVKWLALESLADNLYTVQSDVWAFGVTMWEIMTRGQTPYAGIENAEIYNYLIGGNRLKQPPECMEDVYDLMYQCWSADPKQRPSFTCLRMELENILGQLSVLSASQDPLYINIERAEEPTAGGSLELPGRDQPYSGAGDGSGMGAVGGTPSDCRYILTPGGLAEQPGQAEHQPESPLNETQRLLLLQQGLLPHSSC
The note with it: at 0.1 µM.
As for `CS(=O)(=O)CCN(CC#N)Cc1ccc(-c2ccc3ncnc(Nc4ccc(OCc5cccc(F)c5)c(Cl)c4)c3c2)o1`, the inhibition was -1.18%.
Turning to `CC(=O)Nc1cccc(C#Cc2cncnc2Nc2ccc(OCc3cccc(F)c3)c(Cl)c2)n1`, the inhibition was found to be 0.18%.
Same read-out and setting: under `COc1ccccc1Nc1ncc(-c2ccccc2)o1` stands 1.91%.
On to `NS(=O)(=O)c1cccc(-c2ccc3c(NC(=O)C4CC4)n[nH]c3c2)c1`, for which the inhibition is -0.52%.
As for `Cc1nnc(-c2ccc(C)c(-c3ccc(C(=O)Nc4cccc(C#N)c4)cc3)c2)o1`, the inhibition was found to be 1.94%.
`COc1ccc(-c2nn3ncccc3c2-c2ccnc(Nc3ccc(Cl)c(C(F)(F)F)c3)n2)cc1`: the inhibition was found to be 0.79%.
On the same count and under the same terms, the result for `O=C1NC(=O)C(c2ccc(Cl)cc2)=C1Nc1ccc(Cl)c(C(=O)O)c1` reads -0.81%.
With `COC(=O)Nc1nc2cc(Oc3cccc(NC(=O)Nc4cc(C(F)(F)F)ccc4F)c3)ccc2[nH]1`, the inhibition is -1.36%.
The same measure, in the same setting: under `O=C1NC(=O)C(c2cccc(Cl)c2)=C1Nc1ccc(O)c(Cl)c1` stands -0.43%; under `CCCN1CCC=C(c2ccc(Nc3nc(Nc4ccccc4C(N)=O)c4cc[nH]c4n3)c(C)c2)C1`, 0.75%; under `Nc1nc(-c2ccc3c(c2)C(=Cc2cc(Br)c(O)c(Br)c2)C(=O)N3)cs1`, -0.46%.
Same read-out and setting: the result for `O=C1NC(=O)C(c2ccccc2Cl)=C1Nc1cccc(O)c1` reads 1.29%; that for `CCc1cccc(NC(=O)Nc2ccc(Oc3ccc4nc(NC(=O)OC)[nH]c4c3)cc2)c1`, 10.6%.
Turning to `CC1=C(C(=O)Nc2ccc3[nH]ncc3c2)C(c2ccc3ccccc3c2)CC(=O)N1` (configuration not stated), the inhibition is 3.61%.
On to `CS(=O)(=O)Nc1ccc(N/C=C2\C(=O)Nc3ccccc32)cc1`, for which the inhibition was -2.18%.
For `COc1cc2c(cc1Nc1nc(N3CCc4ccccc43)c3cc[nH]c3n1)N(C(=O)CN(C)C)CC2`, the inhibition turned out to be 1.61%.
On to `CCN1CCC(CC(=O)Nc2n[nH]c3nc(-c4cccs4)c(Br)cc23)CC1`, for which the inhibition is -1.49%.
Take `NCc1ccc(-c2nc(-c3ccc(Cl)c(O)c3)c(-c3ccncc3)[nH]2)cc1`: the inhibition was determined as 0.69%.
On to `COC(=O)Nc1nc2cc(Oc3ccc(NC(=O)Nc4cccc(C(=O)O)c4)cc3)ccc2[nH]1`, for which the inhibition is 0.5%.
Still for that read-out and setting: under `O=C(Nc1n[nH]c2nc(-c3ccco3)c(Br)cc12)C1CC1` stands 2.22%; under `CCn1c(-c2nonc2N)nc2cnc(Oc3cccc(NC(=O)c4ccc(OCCN5CCOCC5)cc4)c3)cc21`, 3.27%.
Still for that read-out and setting: the result for `COc1cccc(-n2ncc3c(N/N=C/c4cccc(F)c4)ncnc32)c1` reads 3.08%.
As for `Nc1ncnc2occ(-c3ccc(NC(=O)Nc4cccc(C(F)(F)F)c4)cc3)c12`, the inhibition was found to be 3.18%.
For `CCn1c(-c2nonc2N)nc2cncc(C(=O)N3CC[C@H](N)C3)c21`, the inhibition was found to be 4.09%.
Same read-out and setting: the result for `COc1cc2ncn(-c3cc(O[C@@H](C)c4ccccc4Cl)c(C(N)=O)s3)c2cc1OC` reads 2.45%; that for `CCCN1CCC(Oc2cc(Nc3nc(Nc4cccc(F)c4C(N)=O)c4cc[nH]c4n3)c(OC)cc2Cl)CC1`, -0.27%.
Still for that read-out and setting: the result for `[O-][S+]1CCN(Cc2ccc(-c3ccc4ncnc(Nc5ccc(OCc6ccccc6)c(F)c5)c4c3)o2)CC1` reads 1.34%.
Regarding `Cc1ccc(C(=O)NC2CCCCC2)cc1-c1ccc(C(=O)NCC2CC2)cc1`, the inhibition was found to be 1.42%.
Turning to `CNC(=O)c1cncc(/C=C/c2c(Cl)cccc2Cl)c1`, the inhibition was 1.91%.
`CN(C)c1cc2c(Nc3ccc4nc(Cc5ccccc5)[nH]c4c3)ncnc2cn1`: the inhibition was found to be 3.2%.
On to `CCn1c(-c2nonc2N)nc2ccncc21`, for which the inhibition is -0.29%.
Still for that read-out and setting: the result for `Fc1cccc(COc2ccc(Nc3ncnc4sc(-c5cccs5)cc34)cc2Cl)c1` reads 0.54%; that for `Cc1ccc(NC(=O)c2ccnc(N3CCCC3)c2)cc1-c1ccc(C(=O)NCC2CC2)cc1`, 2.24%.

Broadly, the inhibition is the drop in the measured response relative to a control, in per cent.

The values above are taken from ChEMBL document CHEMBL1961873, “Compounds: GSK PKIS; Assays: Nanosyn kinase panel” (2012).
